Screening data as filed in PubChem.
An excerpt weighted towards active compounds, which were near 3.4% of everything screened.
PAFAH1B2 FP inh: PAFAH1B2 (human) inhibition | P68402 | recombinant PAFAH1B2, FP-rhodamine activity probe, fluorescence polarization | inhibition, % at 3.39 µM | actives 1.2% (n = 340,000);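 active = inhibition above the mean of all tested compounds plus 3 SD, cut at about 24% in these data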;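 note: 0% = enzyme with DMSO and 100% = wells lacking PAFAH1B2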
Target sequence (P68402 whole entry, looked up): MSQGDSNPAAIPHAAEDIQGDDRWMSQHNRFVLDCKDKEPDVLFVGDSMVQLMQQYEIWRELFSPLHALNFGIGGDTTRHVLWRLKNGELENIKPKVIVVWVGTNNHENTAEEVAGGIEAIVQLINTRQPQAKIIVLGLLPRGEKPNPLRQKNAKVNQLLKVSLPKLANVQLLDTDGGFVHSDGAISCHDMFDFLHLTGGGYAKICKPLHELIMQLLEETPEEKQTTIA
PP1 inh: blocks human PP1-alpha phosphatase, a PP5 counter-screen; P62136; purified PP1alpha, OMFP fluorescence; inhibition, % at 6.7 µM; actives 0.9% (n = 320,000); AID 2235;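 active = inhibition above the mean inhibition of all tested compounds plus 3 SD, computed separately for each screening campaign, cut at about 15% in these data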
PP5 primary: blocks human protein phosphatase 5 activity; AID 1987; actives 0.18% (n = 320,000); inhibition, % at 6.7 µM; purified PP5c, OMFP substrate fluorescence;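 active = inhibition above the campaign's mean inhibition across all tested compounds plus 3 SD, cut at about 9.5% in these data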;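 note: 0% = DMSO only and 100% = 100 µM cantharidin control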
PAFAH1B3 FP inh: PAFAH1B3 (human) inhibition; actives 0.28% (n = 340,000); Q15102; inhibition, % at 3.39 µM; recombinant PAFAH1B3, FP-rhodamine probe, fluorescence polarization;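 active = inhibition above the screen-wide average of all tested compounds plus 3 SD, cut at about 25% in these data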;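 note: 0% = enzyme with DMSO only and 100% = wells lacking PAFAH1B3 protein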
Target sequence (Q15102 whole entry, looked up): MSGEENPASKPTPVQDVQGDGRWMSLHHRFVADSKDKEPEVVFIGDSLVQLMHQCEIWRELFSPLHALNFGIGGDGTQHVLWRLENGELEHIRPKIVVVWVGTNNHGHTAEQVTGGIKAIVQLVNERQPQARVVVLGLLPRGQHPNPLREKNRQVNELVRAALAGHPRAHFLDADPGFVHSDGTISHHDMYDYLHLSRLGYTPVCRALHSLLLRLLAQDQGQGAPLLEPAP
pPAFAH FP inh: inhibitors of human plasma PAF acetylhydrolase (pPAFAH). Q13093. recombinant pPAFAH, FP-rhodamine probe fluorescence polarization. inhibition, % at 3.39 µM. actives 1.5% (n = 330,000);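 active = inhibition above the mean inhibition across the screen plus 3 SD, cut at about 25% in these data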;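 note: inhibitors block binding of the rhodamine activity-based probe so polarization drops; 0% = enzyme with DMSO and 100% = wells lacking pPAFAH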
PAFAH2 inh: inhibitors of human PAFAH2; recombinant PAFAH2, FP-rhodamine activity probe, fluorescence polarization; inhibition, % at 3.39 µM; actives 0.99% (n = 340,000); AID 492956;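 active = inhibition above the mean over all tested compounds plus 3 SD, cut at about 30% in these data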;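 note: inhibitors block probe labeling of enzyme so polarization drops; 0% = enzyme with DMSO and 100% = wells lacking PAFAH2 protein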
PAFAH2 FP conf: confirmation of human PAFAH2 inhibitors. actives 65% (n = 2,300). recombinant PAFAH2, FP-rhodamine activity probe, fluorescence polarization. shares compounds with PAFAH2 inh. inhibition, % at 3.39 µM;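 active = mean inhibition over three repeats above a set limit taken from the earlier primary screen, cut at about 30% in these data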;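 note: inhibitor blocks binding of rhodamine activity probe so polarization falls; 0% = enzyme with DMSO and 100% = wells lacking PAFAH2 protein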
Numbers without * were called inactive; / = no result given.

SMILES | PAFAH1B2 FP inh | PP1 inh | PP5 primary | PAFAH1B3 FP inh | pPAFAH FP inh | PAFAH2 inh | PAFAH2 FP conf
O=C(COC(=O)c1ccccc1C(=O)c1ccc(Cl)c([N+](=O)[O-])c1)NC1CCCCCC1 | 5 | 2 | 4 | 2 | 9 | 62* | 47*
NS(=O)(=O)c1ccc(NCCCn2ccnc2)c([N+](=O)[O-])c1 | -1 | 1 | 0 | -1 | 3 | 2 | /
COc1cccc(C(C#N)NCCCNC(C#N)c2cccc(OC)c2OC)c1OC (stereo unspecified) | 1 | / | / | 11 | / | -1 | /
O=C(COC(=O)C1CC1)NC(=O)c1ccccc1 | 11 | 0 | -1 | 2 | 0 | 32* | 13
CC1=NOC(=O)/C1=C\c1ccc(-c2cccc(Cl)c2)o1 | 9 | 13 | -3 | 8 | 7 | 31* | 23
CC(OC(=O)CN1C(=O)NC2(CCCC2)C1=O)C(=O)c1ccccc1 (stereo unspecified) | 2 | 0 | -1 | -3 | -2 | -2 | /
C/C(=N\NC(=O)Cc1ccccc1)c1ccc(Cl)s1 | 1 | -6 | 3 | 1 | 1 | 4 | /
COc1cc([N+](=O)[O-])ccc1-c1ccc(/C=C2\C(=O)ON=C2c2ccccc2)o1 | 8 | / | / | 6 | / | 30* | 18
COc1ccc(C(=O)CC(=O)C(=O)Nc2cc(C)ccc2C)cc1 | 2 | 2 | 2 | 10 | 2 | -3 | /
CC1(C)CC(=O)C(C=Nc2ccc(NC3=C(C#N)C(=O)CC(C)(C)C3)cc2)=C(O)C1 | 2 | -4 | 2 | 0 | 4 | 8 | /
O=C(c1cc(-c2ccc(Cl)cc2Cl)on1)N1CCOCC1 | -2 | -5 | 4 | -9 | 1 | 37* | 27
Cc1ccc(C(=O)OCC(=O)Nc2cc(S(=O)(=O)N3CCOCC3)ccc2C)cc1 | 1 | 6 | 0 | 3 | 5 | 68* | 61*
O=C(COC(=O)/C=C/c1ccc(Cl)cc1)NC1CCCC1 | 6 | -5 | 3 | 6 | 2 | 64* | 67*
COc1ccc(C)cc1-n1nnnc1SC/C(O)=C(\C#N)c1nc2ccccc2[nH]1 | 6 | -2 | 2 | 6 | 5 | 7 | /
O=C(COC(=O)c1ccc2c(c1)OCCO2)Nc1cc(S(=O)(=O)N2CCOCC2)ccc1Cl | 2 | -1 | 4 | 3 | 4 | 64* | 44*
CCC(C)c1ccccc1NC(=O)COC(=O)C1=COCCO1 (stereo unspecified) | 5 | 1 | 1 | 11 | 9 | 62* | 48*
COc1ccccc1NC(=O)c1ccccc1NS(=O)(=O)c1cccs1 | 3 | -5 | 0 | 7 | 8 | 44* | 40*
COc1cc(/C=C2\C(=O)ON=C2c2ccccc2)cc(Br)c1O | 2 | 0 | 0 | -6 | 3 | 59* | 61*
CCOc1ccc(C(=O)OCn2nnc3ccccc3c2=O)cc1OC | 1 | 1 | 2 | 9 | 1 | 63* | 52*
CCCc1cc(=O)oc2cc(C)cc(OC(C)C(=O)NCC(O)c3ccccc3)c12 (stereo unspecified) | 0 | -4 | 0 | 12 | 1 | 0 | /
O=C(COC(=O)CCCN1C(=O)c2cccc3cccc(c23)C1=O)Nc1cccc(Br)c1 | 7 | 6 | 4 | 4 | 13 | 56* | 25
Cc1ccc(S(=O)(=O)N(C)C)cc1NC(=O)COC(=O)c1ccc2c(c1)OCO2 | 2 | -1 | 1 | -3 | 0 | 60* | 52*
O=C(COC(=O)C1=COCCO1)Nc1ccc(Oc2ccccc2)cc1 | -4 | -3 | 5 | -1 | 6 | 83* | 77*
O=C(O)c1cc(-c2ccco2)nn1-c1ccc(Cl)cc1 | 6 | / | / | 1 | / | 9 | /
CCc1[nH]nc(C(=O)N2CCCC(N3CCN(c4ccccc4C)CC3)C2)c1C (stereo unspecified) | -3 | -8 | -7 | 3 | -5 | 0 | /
SMILES | PAFAH1B2 FP inh | PP1 inh | PP5 primary | PAFAH1B3 FP inh | pPAFAH FP inh | PAFAH2 inh | PAFAH2 FP conf
CC[C@]1(C(=O)OC)[C@H]2C(=O)N(Cc3ccccc3)C(=O)[C@H]2[C@H]2CN(C)C(=NCc3ccccc3)N21 | 3 | / | / | 4 | 2 | 0 | /
O=[N+]([O-])c1ccccc1S(=O)(=O)Nc1cccc(-c2ccc(N3CCCC3)nn2)c1 | 2 | 5 | 0 | 3 | 3 | 109* | 4
CCC(c1nnnn1CCc1ccccc1)N(Cc1ccco1)Cc1cc2cc(C)cc(C)c2[nH]c1=O (stereo unspecified) | 0 | 14 | 8 | -8 | 0 | -2 | /
O=C(COC(=O)C1=COCCO1)Nc1ccc(F)cc1 | 2 | -2 | -2 | 5 | 7 | 69* | 59*
Cc1c(Cl)cccc1N=Cc1ccc([N+](=O)[O-])s1 | 13 | 0 | 4 | 13 | 11 | 71* | 8
COc1cccc(NC(=O)COC(=O)c2ccc3c(c2)OCO3)c1 | 2 | / | / | -1 | / | 83* | 73*
CC1(C(=O)OCC(=O)Nc2nnc(-c3ccccc3)o2)CC1(Cl)Cl (stereo unspecified) | 7 | 3 | -1 | 0 | 4 | 5 | /
COc1ccccc1CC(=O)Nc1ccccc1O | -5 | -5 | -1 | 5 | 2 | 58* | 60*
OCC[C@@H]1C[C@H](O)[C@@H](O)[C@@]2(Cc3ccccc3O2)O1 | 0 | -5 | 1 | 3 | 5 | -2 | /
O=C1N(c2ccc3c(c2)OCCO3)C(c2ccccc2)C1(F)F (stereo unspecified) | 0 | -1 | 2 | 2 | 2 | 101* | -3
O=C(COC(=O)C1C2CC3OC(=O)C1C3C2)Nc1cccc(Cl)c1 (stereo unspecified) | 6 | 1 | 0 | 7 | 2 | 77* | 84*
COc1ccc(OC)c(-c2cc(C(=O)Nc3c(C)nn(Cc4ccccc4Cl)c3C)no2)c1 | -1 | 2 | 4 | 1 | 4 | -12 | /
CCN(CC)S(=O)(=O)c1ccc(Cl)c(NC(=O)COC(=O)C2CCCCC2)c1 | 7 | 0 | 3 | 3 | 8 | 46* | 31*
Cc1cn(CC(=O)NCC(c2ccccc2)c2ccccc2)c(=O)[nH]c1=O | 10 | / | / | 10 | / | -5 | /
Cc1ccc(C(=O)O/N=C2\CCS(=O)(=O)c3sccc32)cc1 | 0 | 0 | 2 | -2 | 6 | 88* | 83*
COc1cc(/C=C/C(=O)OCC(=O)N2CC3(C)CC2CC(C)(C)C3)ccc1O (stereo unspecified) | 12 | -3 | 3 | -6 | 5 | 42* | 20
Cc1ccc(S(=O)(=O)N(C)C)cc1NC(=O)COC(=O)C1=COCCO1 | 1 | -5 | -2 | 4 | -4 | 27 | /
COC(=O)c1c(-c2c(Cl)cccc2Cl)noc1NC(=O)NN1CCCCC1 | 5 | 3 | 4 | 5 | 15 | 75* | 68*
C=CCOc1ccc(NC(=O)C(=O)NCCCn2ccnc2)cc1 | 4 | -3 | -3 | 4 | 2 | -3 | /
O=C1CCCN1C(=O)COc1ccccc1[N+](=O)[O-] | 6 | -5 | -2 | 3 | 5 | 30* | 19
CCN(CC)S(=O)(=O)c1ccc(C)c(NC(=O)COC(=O)c2ccc(C)c(S(=O)(=O)N3CCOCC3)c2)c1 | 1 | 1 | 3 | 4 | 14 | 81* | 61*
Cc1ccc(NC(=O)COC(=O)C2CC2)c(Br)c1 | 4 | -8 | -9 | 10 | 20 | 55* | 39*
O=C(Nc1ccc(S(=O)(=O)Nc2ncccn2)cc1)c1ccccc1NS(=O)(=O)c1ccc(Cl)cc1 | 3 | 4 | 3 | 3 | 5 | 50* | 50*
